Shown are actives, neighbours in structure and some others; about 2.6% of the full set was active somewhere.
ABHD5 PLIN5 PPI – inhibitors of human ABHD5-perilipin-5 interaction; inhibition, % at 4 µM; AID 602281; Split G. princeps luciferase complementation, luminescence, 4 h; actives 0.78% (n = 360,000);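 active = inhibition above the mean inhibition across every tested compound plus 3 SD, cut at about 22% in these data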
TLR9-MyD88 block – blocks human TLR9 binding to MyD88 | Q9NR96+Q99836 | CHO BLA complementation TLR9-MyD88, CCF4 FRET ratio | inhibition, % at 4.98 µM | actives 0.21% (n = 340,000) | AID 504734;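 active = inhibition above the mean over all tested compounds plus 3 SD, cut at about 21% in these data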
PRMT1 FP inh – inhibitors of human PRMT1 | Q99873 | recombinant PRMT1, activity-based probe fluorescence polarization | inhibition, % at 2.79 µM | actives 1.3% (n = 370,000);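 active = inhibition above about 21% made by adding two undisclosed values, limit read from the data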
TLR4 MyD88 comp – TLR4-MyD88 interaction inhibition in cells. O00206+Q99836. actives 0.18% (n = 200,000). inhibition, % at 8.4 µM. HeLa CL3-4 TLR4/MyD88 BLA complementation, FRET ratio; in the data active = inhibition above about 25%
Exocytosis inh – blocks lytic granule exocytosis. TALL-104 LAMP-1 surface exposure, flow cytometry; cells stimulated with thapsigargin and PMA. inhibition, % at 10 µM. actives 0.66% (n = 360,000);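 active = inhibition above about 55%, limit read from the data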
NOD2 RIPK2 PPI – blocks binding of human NOD2 to RIPK2; CHO BLA complementation NOD2-RIPK2, CCF4 ratio; inhibition, % at 4.98 µM; actives 0.38% (n = 360,000); AID 624267; in the data active = inhibition above about 21%
Each line names hits and unclear results; the compound was inactive in the other large screens.

COC(=O)c1scc(C)c1NS(=O)(=O)c1ccc(NC(C)=O)cc1	none (no result: TLR4 MyD88 comp)
COc1ccc(CN(C2CCCC2)S(=O)(=O)c2cc(Br)ccc2Br)c(OC)c1	none (no result: ABHD5 PLIN5 PPI, TLR9-MyD88 block, TLR4 MyD88 comp, Exocytosis inh, NOD2 RIPK2 PPI)
CC(C)(C)NC(=O)C(c1ccc(C#N)cc1)n1c(=O)c(-c2ccccc2)nc2ccccc21 (configuration not stated)	none (no result: TLR9-MyD88 block, TLR4 MyD88 comp)
CC(=O)OCC1=C(C(=O)O)N2C(=O)C(NC(=O)CCn3nc(C)c(Cl)c3C)C2SC1 (configuration not stated)	PRMT1 FP inh 23.7
COC(=O)C1=C(C)N(Cc2ccc(C)cc2)C(=O)/C1=C\c1cc(OC)c(OC)c(OC)c1	none
CC(=O)NN1C(=O)/C(=C/c2ccc(Br)o2)SC1=S	PRMT1 FP inh 25.3
CN(C)c1ccc(C(=S)N2CCN(c3ccc([N+](=O)[O-])cc3)CC2)cc1	PRMT1 FP inh 22.6 (no result: TLR4 MyD88 comp)
COc1ccc(OC)c(C2/C(=C(/O)c3ccc(C)cc3)C(=O)C(=O)N2Cc2ccco2)c1 (configuration not stated)	none
CC(=O)OCC1=C(C(=O)O)N2C(=O)C(NC(=O)CC(C)c3ccccc3)C2SC1 (configuration not stated)	PRMT1 FP inh 21.9 (no result: TLR4 MyD88 comp)
CC(=O)Nc1cccc(NC(=O)c2cc(-c3cccnc3)nc3ccc(Cl)cc23)c1	none
O=[N+]([O-])c1ccc(N2CCN(C(=S)NCc3ccc(Cl)cc3)CC2)cc1	Exocytosis inh 67.7
Cc1cc(C(=O)O)c(C)o1	none (no result: ABHD5 PLIN5 PPI, TLR9-MyD88 block, TLR4 MyD88 comp, Exocytosis inh, NOD2 RIPK2 PPI)
CCn1c(C)cs/c1=N\S(=O)(=O)c1ccccc1	none (no result: TLR4 MyD88 comp)
Cc1ccc(OCCC(=O)Nc2cc(S(=O)(=O)N3CCOCC3)ccc2N2CCCC2)cc1	none (no result: TLR4 MyD88 comp)
O=C(COc1ccccc1)NC1C(=O)N2C(C(=O)O)=C(Cl)CSC12 (configuration not stated)	PRMT1 FP inh 24.1 (no result: TLR4 MyD88 comp)
CSc1ccccc1NC(=O)C1CCN(S(C)(=O)=O)CC1	none (no result: TLR4 MyD88 comp)
COc1ccc(-c2cnc3c(NC(C)=O)cc(-c4cccc(C(=O)N(C)C)c4)cn23)cc1OC	none (no result: TLR9-MyD88 block, TLR4 MyD88 comp)
CC[C@H](C)[C@H]1CNC(=O)C(=O)N1CC1CCN(CC(C)C)CC1	none (no result: ABHD5 PLIN5 PPI, TLR9-MyD88 block, TLR4 MyD88 comp, Exocytosis inh, NOD2 RIPK2 PPI)
CC(C)N1CCc2c(sc(NC(=O)c3cc(-c4cccs4)nc4ccccc34)c2C(N)=O)C1	Exocytosis inh 76 (no result: PRMT1 FP inh)
Cc1cc(NC(=S)Nc2ccc(C)c(Cl)c2)n[nH]1	PRMT1 FP inh 24.1
CCCCc1cn([C@@H](CCCCNC(=O)OC(C)(C)C)C(=O)N2CCN(C(=O)OC(C)(C)C)CC2)nn1	Exocytosis inh 103
CC1CCCC(C)N1C(=O)COC(=O)/C=C/c1ccc(Br)o1 (configuration not stated)	none (no result: TLR4 MyD88 comp)
Cc1nc2cc3nc(C)sc3cc2s1	PRMT1 FP inh 21.8
COC(=O)C1=C(C)N(Cc2ccccc2C(F)(F)F)C(=NCc2ccc(C(F)(F)F)cc2)NC1c1cccc(F)c1 (configuration not stated)	none (no result: ABHD5 PLIN5 PPI, TLR9-MyD88 block, TLR4 MyD88 comp, Exocytosis inh, NOD2 RIPK2 PPI)
CCC1(C)Cc2ccccc2/C(=C/C(=O)N2CCCCC2)N1 (configuration not stated)	PRMT1 FP inh 22.2
COc1ccc(CNC(=O)C[C@H]2C[C@H](C(=O)N3CCCCC3)[C@@]3(CCc4ccccc4)c4[nH]c5cc(-c6ccco6)ccc5c4CCN3C2=O)cc1OC	ABHD5 PLIN5 PPI 45 (no result: PRMT1 FP inh, TLR4 MyD88 comp)
CC(=O)NN1C(=O)/C(=C\c2ccc(Br)o2)SC1=S	none
Cc1ccc(S(=O)(=O)C(C#N)c2nc3ccccc3nc2N2CCCC2)cc1 (configuration not stated)	PRMT1 FP inh 57.8
CCn1c(N)c(C(=O)NC)sc1=S	PRMT1 FP inh 25
CN(C(=O)[C@@H](Cc1ccccc1)NC(=O)[C@H]1O[C@@H](n2cnc3c(=O)[nH]c(N)nc32)[C@H](O)[C@@H]1O)C1CCCCC1	none (no result: ABHD5 PLIN5 PPI, TLR9-MyD88 block, TLR4 MyD88 comp, Exocytosis inh, NOD2 RIPK2 PPI)
COc1ccc2c3c(cccc13)C(=O)N(O)C2=O	none
COCC(=O)N/N=C(\C)CC(=O)Nc1ccccc1C(N)=O	NOD2 RIPK2 PPI 23.0
Cc1ccc(NC(=O)/C=C/C(=O)O)c([N+](=O)[O-])c1	none
CCOc1ccc(Nc2nc(N)nc(CCl)n2)cc1	Exocytosis inh 60.2 (no result: TLR4 MyD88 comp)
Cc1ccc(C2NC(=S)N3C(c4ccc(C)cc4)NC(=S)N23)cc1 (configuration not stated)	PRMT1 FP inh 22 (no result: TLR4 MyD88 comp)

Screens deposited in PubChem by several laboratories.
